Reference: the OligoGym collection

The sequences below were run against FH (assay: pooled miR-30 sensor sort-seq; sequence = guide strand). Conditions: shRNA.

| Sequence | sensor-assay potency score (higher = more potent) |
| --- | --- |
| TATTGCAGCAGCAATGTGCATT | -0.245 |
| TTGCATTAGCAATCTTTGGATC | -0.818 |
| TTCATCAGCTTGTTGATCCTTT | 0.529 |
| TTACTTGTTGAACATAACCACT | -1.14 |
| TCTTAGACCTAGCACATCCTAG | -0.529 |
| TTTCCTTTAAGGTTGATCCATT | -0.612 |
| TATATGAGGATTGAGAGCTGTC | 0.308 |
| TTTACTTGTTGAACATAACCAC | 0.162 |
| TATTGCATTAGCAATCTTTGGA | 0.0448 |
| TTAAAGTTCATCGTAGATCTCA | 0.281 |
| TAACACATTTTTAATCATCATT | -1.28 |
| TTCTATTGCAGCAGCAATGTGC | -0.565 |
| TTTGCTATCTTCATCAGACTGC | 0.482 |
| TTCTGTCACACCTCCAATCTTA | -0.00125 |
| AACATAACCACTAAATTCCTGC | -0.241 |
| TTTATTAACATGATCGTTGGGA | 0.847 |
| TTTCCTTTCAAACTTATCCGTT | -0.472 |
| TTGTCTGAGTTCCTGATCCAGT | -0.75 |
| TTTACATTCATATTTGTCTGAG | -0.0374 |
| TGGATCAAGACCATAATCCTGG | 0.098 |
